Laboratory results taken from PubChem BioAssay.
Unmarked numbers belong to inactive results. Activity calls are given as the source filed them. Unless noted, no stated cut-off is given here; in the data, active means inhibition above about 28%; inactive means the rest.

Columns and labels:
[1] = StAR promoter reporter inhibitors, counter-screen for LRH-1 inverse agonist project, cell-based, luminescence, high throughput (AID 651611); settings: StAR promoter luciferase reporter counterscreen, at 3.6 µM, hits give high values
[2] = biological target: Nuclear receptor subfamily 5 group A member 2 (Homo sapiens) (UniProt O00482); experiment: NR5A2 activity suppression in reporter cells – cell-based, luminescence, confirmation (AID 651613; in the data active means inhibition above about 42%;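 further: HEK293T cells co-transfected with LRH-1 and StAR promoter luciferase reporter; 0% = vehicle wells and 100% = parental cells lacking receptor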); settings: cell-based LRH-1 luciferase reporter, inverse agonism; at 3.6 µM; hits give high values
[3] = biological target: Steroidogenic factor 1 (Homo sapiens) (UniProt Q13285); experiment: inverse agonism at SF1 nuclear receptor – cell-based, luminescence, high throughput, counter-screen for LRH-1 inverse agonist project (AID 651614; in the data active means inhibition above about 44%;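 further: cells cotransfected with StAR promoter reporter and SF1 expression vector; 0% = vehicle on cells with receptor and 100% = vehicle on cells lacking receptor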); settings: cell-based SF1 luciferase reporter, at 3.6 µM, hits give high values
[4] = compounds suppressing VP16-driven luciferase signal – cell-based, luminescence, high throughput, counter-screen for LRH-1 inverse agonist project (AID 651615; in the data active means inhibition above about 33%); settings: Gal4-VP16 luciferase reporter cells, at 3.6 µM, hits give high values

Chain of Steroidogenic factor 1 (Homo sapiens) (Q13285 whole entry, looked up, the tested form may be a part): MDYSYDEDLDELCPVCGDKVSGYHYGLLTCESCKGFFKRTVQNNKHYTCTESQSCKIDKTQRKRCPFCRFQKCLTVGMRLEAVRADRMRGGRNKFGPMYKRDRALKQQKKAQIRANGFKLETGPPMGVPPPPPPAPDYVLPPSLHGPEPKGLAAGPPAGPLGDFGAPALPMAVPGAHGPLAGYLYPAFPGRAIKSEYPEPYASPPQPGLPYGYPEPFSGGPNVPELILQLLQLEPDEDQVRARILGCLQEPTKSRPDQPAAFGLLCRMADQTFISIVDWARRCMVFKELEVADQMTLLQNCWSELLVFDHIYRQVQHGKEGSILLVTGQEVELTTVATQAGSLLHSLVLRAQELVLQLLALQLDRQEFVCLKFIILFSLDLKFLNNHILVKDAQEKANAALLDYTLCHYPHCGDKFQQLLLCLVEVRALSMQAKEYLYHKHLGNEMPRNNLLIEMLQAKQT
Chain of Nuclear receptor subfamily 5 group A member 2 (Homo sapiens) (O00482 whole entry, looked up): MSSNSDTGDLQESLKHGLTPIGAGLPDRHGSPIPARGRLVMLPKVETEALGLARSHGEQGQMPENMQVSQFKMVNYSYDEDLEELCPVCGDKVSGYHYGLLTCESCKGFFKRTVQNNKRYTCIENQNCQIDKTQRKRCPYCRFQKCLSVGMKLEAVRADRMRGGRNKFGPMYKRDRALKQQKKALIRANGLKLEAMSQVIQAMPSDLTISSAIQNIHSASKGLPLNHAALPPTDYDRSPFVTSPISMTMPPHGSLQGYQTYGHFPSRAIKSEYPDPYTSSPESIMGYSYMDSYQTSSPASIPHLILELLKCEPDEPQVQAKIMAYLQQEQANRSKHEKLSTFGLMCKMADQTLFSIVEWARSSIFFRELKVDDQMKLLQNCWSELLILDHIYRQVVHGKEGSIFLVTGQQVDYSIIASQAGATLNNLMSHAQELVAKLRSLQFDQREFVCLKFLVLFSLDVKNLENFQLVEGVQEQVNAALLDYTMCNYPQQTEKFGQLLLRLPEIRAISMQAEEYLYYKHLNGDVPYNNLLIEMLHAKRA

Structure (SMILES)	inhibition [1]	inhibition [2]	inhibition [3]	inhibition [4]
Cc1nc2ccc(NS(=O)(=O)c3ccc4c(c3)OCCO4)cc2s1	7.73%	56.4% (active)	57.4% (active)	52.6% (active)
CC(=O)c1ccsc1-c1c(C)cc2oc(=O)cc(-c3ccccc3)c2c1C	8.02%	64.7% (active)	54.4% (active)	-0.37%
CCN(CC)c1ccc(C2=NNC(=O)CC2C)cc1[N+](=O)[O-] (stereo unspecified)	-14.3%	17%	21.7%	-1.3%
CCOc1ccccc1C(=O)Nc1cc2c(cc1N1CCCC1)n(CC)c(=O)n2CC	52.6% (active)	48.8% (active)	53.5% (active)	49.6% (active)
CCOc1ccc(NC(=O)CSc2nc3c(c(=O)n2-c2ccccc2OC)SCC3)cc1	8.34%	63.1% (active)	58.7% (active)	-10.6%
CCOC(=O)c1ccc(N2CCN(C(=O)c3ccccc3)CC2)c(NC(=O)c2ccco2)c1	26.2%	38.6%	40.9%	-26.2%
CC(=O)Nc1ccc(-c2c(C)cc3oc(=O)cc(-c4ccccc4)c3c2C)cc1	15.9%	57.9% (active)	58.9% (active)	-2.96%
COc1ccc(C(=O)OCC(=O)Nc2ccc(N3CCOCC3)cc2)cc1OC	10.1%	52.8% (active)	51.7% (active)	-1.85%
CN(CCc1ccccc1)C(=O)c1ccc(NC(=O)Cc2ccc(NC(=O)C3CCCN(C(=O)CCc4ccccc4)C3)cc2)cc1 (stereo unspecified)	30.9% (active)	62.4% (active)	64.5% (active)	59.8% (active)
